In the library only some 17% were active in any assay of this set; here they are far more common.
ClpP mod = qHTS Assay for Activators of ClpP | Potency, µM (highest dose often 57.5 µM), inactives show at the top dose activity change, negative = active | 340,000 compounds, 1.9% hits | AID 651965, 2013 | purified B. subtilis ClpP, FRET peptide cleavage, 20 min | ATP-dependent Clp protease proteolytic subunit (Bacillus subtilis (strain 168)), P80244; active = well fitted falling curve with a large enough effect; inconclusive = small, poorly fitted or top-dose-only effect; inactive = no such curve, though single readings can be large or run the other way; also: the source files actives as falling curves though it sought activators and does not explain the sign; nearly all actives have a fitted effect of over 65% in size
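FRET quenching reversal measured ClpP activation: 10 microg/mL B. subtilis ClpP at pH 8 with the FRET-FV decapeptide, read at 430 nm after 320 nm excitation. The 20-min minus 0-min signal was scaled between DMSO/no-enzyme wells and ADEP (5.8 microM final).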
TDP1 cell CPT = qHTS for Inhibitors of human tyrosyl-DNA phosphodiesterase 1 (TDP1): qHTS in cells in presence of CPT. chicken DT40 Tdp1-/-;hTDP1 cells + 20 nM CPT, ATP luminescence, 48 h. Potency, µM (doses to about 46.2 µM), without a hit: at the top dose activity change, negative = growth inhibition, actives largely listed as inhibitors. 420,000 compounds, 12% hits; also: % is scaled to controls: 0 for no effect and ±100 for the full control effect; nearly all actives have a fitted effect of over 55% in size
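Cell growth measured by CellTiter-Glo luminescence after a minimum 48 h, 37 C compound exposure with 20 nM CPT in Tdp1-knockout DT40 cells stably expressing hTDP1, seeded 400/well; qHTS titration format.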
DT40 TDP1 no CPT = qHTS for Inhibitors of human tyrosyl-DNA phosphodiesterase 1 (TDP1): qHTS in cells in absence of CPT; Potency, µM (doses to about 46.2 µM), for the others: at the highest dose activity change, negative = growth inhibition, hits mostly inhibitors; DT40 Tdp1-/- hTDP1 cells, no CPT, ATP luminescence, 48 h; AID 686978, 2013; 420,000 compounds, 15% hits; also: % is scaled to controls: 0 for no effect and ±100 for the full control effect; nearly all actives have a fitted effect of over 55% in size
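Readout: luminescence from CellTiter-Glo after 30 min in the dark at RT. Cells: DT40 Tdp1-/- with stable hTDP1, 400/well. Exposure: compounds alone, ≥48 hr, 37 °C.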
TDP1 inh = qHTS Assay for Inhibitors of Tyrosyl-DNA Phosphodiesterase (TDP1). Potency, µM (top dose mostly 130 µM), inactives show top-dose activity change, negative = inhibition, actives largely listed as inhibitors. recombinant TDP1, AlphaScreen DNA substrate cleavage. 350,000 compounds, 0.28% hits. AID 485290, 2010; also: % is scaled to controls: 0 for no effect and ±100 for the full control effect; nearly all actives have a fitted effect of over 40% in size
Target sequence (Q9NUW8 whole entry, looked up): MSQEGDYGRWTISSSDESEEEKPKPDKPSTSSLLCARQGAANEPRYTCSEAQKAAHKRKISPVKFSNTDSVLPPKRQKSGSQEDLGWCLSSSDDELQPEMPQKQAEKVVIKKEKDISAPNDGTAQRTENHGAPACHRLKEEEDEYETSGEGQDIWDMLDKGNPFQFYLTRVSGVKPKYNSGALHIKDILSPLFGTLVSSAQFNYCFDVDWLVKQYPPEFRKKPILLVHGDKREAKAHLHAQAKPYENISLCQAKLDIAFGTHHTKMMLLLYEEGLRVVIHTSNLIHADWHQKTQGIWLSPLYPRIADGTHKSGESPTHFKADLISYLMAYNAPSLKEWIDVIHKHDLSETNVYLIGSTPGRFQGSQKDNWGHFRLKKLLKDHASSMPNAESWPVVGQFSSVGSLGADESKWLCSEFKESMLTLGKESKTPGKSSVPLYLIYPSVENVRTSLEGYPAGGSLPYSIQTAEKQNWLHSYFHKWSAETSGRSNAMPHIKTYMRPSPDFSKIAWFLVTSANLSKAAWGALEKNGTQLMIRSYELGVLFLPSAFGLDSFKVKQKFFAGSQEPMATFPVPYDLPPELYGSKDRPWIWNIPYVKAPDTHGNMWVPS
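Steps: enzyme plus compound, 15 min RT; add biotin/phosphotyrosine-FITC oligonucleotide (15 nM final), react 5 min; add donor/acceptor beads (10 ug/ml final), 10 min; read AlphaScreen. Tdp1 at 1 nM final.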
The depositor's hits bear a star; [ ] = remark or other dose. Unless noted, calls follow the shape of the dose curve; as a rule, active = well fitted curve in the direction sought with a large enough effect; inconclusive = small, poorly fitted or top-dose-only effect, or another doubt; inactive = no such curve, though single readings can be large; an effect the other way counts as inactive or inconclusive. Potency is read from the fitted curve at half-maximal effect.

Results for O=[N+]([O-])c1cccc2ccc(/C=C/c3ccc(Cl)cc3)nc12 ?
ClpP mod: -2%; TDP1 cell CPT: 1%; DT40 TDP1 no CPT: -4%; TDP1 inh: 3%

How did Cc1cc(C)cc(NC(=O)C2(c3cccs3)CCOCC2)c1 do in these assays?
ClpP mod: -1%; TDP1 cell CPT: inconclusive; DT40 TDP1 no CPT: inconclusive; TDP1 inh: 0%

Results for COc1cc2[nH]c(=O)n(CCCCCC(=O)N3CCN(c4ccccn4)CC3)c(=O)c2cc1OC ?
ClpP mod: inconclusive; TDP1 cell CPT: inconclusive; DT40 TDP1 no CPT: inconclusive; TDP1 inh: 1%

What do the screens show for `COC(=O)c1c(-c2ccc(Cl)cc2)noc1N1CCN(c2cccc(C)c2C)CC1`?
ClpP mod: 0%; TDP1 cell CPT: 16µM*; DT40 TDP1 no CPT: inconclusive; TDP1 inh: 0%

Results for O=C(CSc1nnc(Cc2ccccc2)o1)N1CCc2ccccc21 ?
ClpP mod: -4%; TDP1 cell CPT: -6%; DT40 TDP1 no CPT: inconclusive; TDP1 inh: 8%

What do the screens show for `CCOC(=O)c1c(NC(=O)CN2CCN(C(=O)c3ccco3)CC2)sc(C)c1C`?
ClpP mod: -6%; TDP1 cell CPT: inconclusive; DT40 TDP1 no CPT: 15µM*; TDP1 inh: 7%

What do the screens show for `CCN(CC)c1ccc(/C=N/NC(=O)CC(C)C)cc1`?
ClpP mod: 18µM*; TDP1 cell CPT: 2%; DT40 TDP1 no CPT: inconclusive; TDP1 inh: 5%

What do the screens show for `CSc1nccc(N2CCN(c3ccc(F)cc3)CC2)n1`?
TDP1 cell CPT: 13µM*; DT40 TDP1 no CPT: inconclusive; TDP1 inh: 4%

What do the screens show for `O=c1c2ccccc2sc2nc(CCl)nn12`?
ClpP mod: 16µM*; TDP1 cell CPT: inconclusive; DT40 TDP1 no CPT: inconclusive

Results for CCCN(CCC)CCCNC(=S)Nc1ccc2nc(N3CCCC3)cc(C)c2c1 ?
ClpP mod: 4%; TDP1 cell CPT: inconclusive; DT40 TDP1 no CPT: 13µM*; TDP1 inh: 5%

Results for COC(=O)c1ccccc1NC(=O)NCc1ccncc1 ?
ClpP mod: inconclusive; TDP1 cell CPT: inconclusive; DT40 TDP1 no CPT: -11%; TDP1 inh: 5%

Results for COc1cccc(-n2c(SCC(N)=O)nc3c([nH]c4ccccc43)c2=O)c1 ?
ClpP mod: -4%; TDP1 cell CPT: 18µM*; DT40 TDP1 no CPT: 16µM*; TDP1 inh: 2%

Results for CCN(C(=O)CCc1nc(-c2ccc(C)cc2)no1)c1cccc(C(F)(F)F)c1 ?
ClpP mod: -2%; TDP1 cell CPT: inconclusive; DT40 TDP1 no CPT: inconclusive; TDP1 inh: -2%

Results for Cc1cc(C)cc(NC(=O)c2cc(S(=O)(=O)N3CCCC3)ccc2F)c1 ?
ClpP mod: -3%; TDP1 cell CPT: inconclusive; DT40 TDP1 no CPT: 21µM*; TDP1 inh: 3%

How did CCOC(=O)N1C(=O)NC(=O)C1c1ccc(OC)cc1 (stereo unspecified) do in these assays?
ClpP mod: -1%; TDP1 cell CPT: -2%; DT40 TDP1 no CPT: -4%

What do the screens show for `CCOC(=O)c1cnc(SC)nc1Sc1cc(Cl)ccc1Cl`?
ClpP mod: 9%; TDP1 cell CPT: 21µM*; DT40 TDP1 no CPT: 18µM*; TDP1 inh: 1%

How did COc1ccccc1/C=C/C=N/NC(=O)CC1C(=O)NN=C1C (stereo unspecified) do in these assays?
ClpP mod: -1%; TDP1 cell CPT: -2%; DT40 TDP1 no CPT: 0%; TDP1 inh: 7%

What do the screens show for `O=C(COc1ccccc1)Nc1ccc(-c2ccc(N3CCOCC3)nn2)cc1`?
ClpP mod: 16µM*; TDP1 cell CPT: inconclusive; DT40 TDP1 no CPT: inconclusive; TDP1 inh: -11%[0.505 µM]

Results for CCOc1ccc(NS(=O)(=O)c2cccc(C(=O)N3CCN(C/C=C/c4ccccc4)CC3)c2)cc1 ?
ClpP mod: 2%; TDP1 cell CPT: inconclusive; DT40 TDP1 no CPT: 16µM*

How did COc1ccc(/C=N/NC(=O)c2ccc(Br)cc2)cc1CN1CCOCC1 do in these assays?
TDP1 cell CPT: 14%; DT40 TDP1 no CPT: -14%; TDP1 inh: 4%

What do the screens show for `O=c1cc(-c2ccc(O)cc2)oc2cc(OC3OC(CO)C(O)C(O)[C@H]3O[C@@H]3OC[C@@](O)(CO)C3O)cc(O)c12` (stereo partly specified)?
TDP1 cell CPT: 8%; DT40 TDP1 no CPT: -1%; TDP1 inh: 13%[56.1 µM]

Results for Cc1[nH]n(-c2ccc(Br)cc2)c(=O)c1/C=N/NC(=O)c1ccccc1 ?
ClpP mod: 1%; TDP1 cell CPT: 4.6µM*; DT40 TDP1 no CPT: 2.9µM*; TDP1 inh: 9%

What do the screens show for `COC(=O)c1ccccc1NC(=O)c1nc(S(=O)(=O)Cc2ccccc2F)ncc1Cl`?
ClpP mod: 0%; TDP1 cell CPT: -11%; DT40 TDP1 no CPT: inconclusive; TDP1 inh: 5%

What do the screens show for `CC1CCN(C(=O)CSc2nnc(-c3cccs3)o2)CC1`?
TDP1 cell CPT: -8%; DT40 TDP1 no CPT: -7%; TDP1 inh: 14%

How did COC(=O)c1ccc2c(=O)n(C3CCCCC3)c(SCC#N)nc2c1 do in these assays?
ClpP mod: -3%; TDP1 cell CPT: 12µM*; DT40 TDP1 no CPT: 23µM*; TDP1 inh: 2%

What do the screens show for `Cc1cc2nc(-c3nnnn3Cc3ccccc3)c(=O)[nH]c2cc1C`?
ClpP mod: -26%; TDP1 cell CPT: inconclusive; DT40 TDP1 no CPT: 16µM*

How did COc1ccc(Cl)c(Cn2c(NCc3ccco3)nc3c2c(=O)n(C)c(=O)n3C)c1 do in these assays?
ClpP mod: 3%; TDP1 cell CPT: 4.6µM*; DT40 TDP1 no CPT: 3.7µM*; TDP1 inh: -13%

How did O=C(Nc1ccccn1)C(=O)Nc1ccccn1 do in these assays?
ClpP mod: 2%; TDP1 cell CPT: -4%; DT40 TDP1 no CPT: -13%; TDP1 inh: 5%

Results for O=C(NC(=S)Nc1ccccc1N1CCCCC1)c1ccccc1 ?
ClpP mod: 2%; TDP1 cell CPT: inconclusive; DT40 TDP1 no CPT: 26µM*; TDP1 inh: 6%

Results for COc1ccccc1NC(=O)C1C2C=CC(C2)C1C(=O)NCc1cccnc1 (stereo unspecified) ?
ClpP mod: -1%; TDP1 cell CPT: 1%; DT40 TDP1 no CPT: 11%; TDP1 inh: 4%

How did O=C1c2cccc3cccc(c23)C(=O)N1CC1CCN(S(=O)(=O)c2ccccc2)CC1 do in these assays?
TDP1 cell CPT: 28%; DT40 TDP1 no CPT: 2%

What do the screens show for `COc1ccc(C(CNC(=O)COc2cccc(C(F)(F)F)c2)N2CCCC2)cc1` (stereo unspecified)?
ClpP mod: 1%; TDP1 cell CPT: inconclusive; DT40 TDP1 no CPT: inconclusive; TDP1 inh: 2%

How did CCc1nnc(NC(=O)CSc2nnc3nc(C)cc(C)n23)s1 do in these assays?
TDP1 cell CPT: -7%; DT40 TDP1 no CPT: 0%

What do the screens show for `CC(=O)N(CCCc1ccc(C(C)(C)C)cc1)CCCN(C)C`?
ClpP mod: -2%; TDP1 cell CPT: 15µM*; DT40 TDP1 no CPT: inconclusive; TDP1 inh: 9%

Screens: PubChem, National Center for Advancing Translational Sciences (NCATS)
